The source made the active and inactive calls. The calls were made as follows: active = hit-call score of the fitted dose curve at least 0.9, where 1 is the maximum; inactive = score below 0.9.

Outcome and AC50 data for 2 molecules are collected here from PubChem BioAssay (EPA / NIEHS).

Read-out in experiment [1]: Transforming growth factor beta 1 (TGFb1), TGFB1 (gene 7040)
The experiment is described as follows: BSK_KF3CT_TGFb1: BioMAP Diversity Plus: KF3CT Assay for Transforming growth factor beta 1 (TGFb1) Biomarker Activity (AID 2283072). The conditions noted are these: primary human keratinocytes with fibroblasts; actives raise or lower the signal. Put shortly:
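ELISA quantifies TGF-b1 at 24 h post-dose in a primary human skin co-culture of keratinocytes and fibroblasts, with gain or loss judged against DMSO. Parallel SRB total-protein staining flags overt cytotoxicity.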

Read-out in experiment [2]: C-C motif chemokine 2 (Homo sapiens) (UniProt P13500)
The experiment is described as follows: BSK_KF3CT_MCP1: BioMAP Diversity Plus: KF3CT Assay for Monocyte Chemoattractant Protein 1 (MCP1/CCL2) Biomarker Activity (AID 2283073). The conditions noted are these: primary human keratinocytes with fibroblasts; actives raise or lower the signal. In short, it runs like this: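 Keratinocytes and foreskin fibroblasts were co-cultured, dosed with chemical, and sampled 24 h later. MCP-1 was quantified by ELISA, and the endpoint was analyzed with bidirectional fitting using DMSO as negative control.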

Read-out in experiment [3]: Matrix Metallopeptidase 9 (MMP9), MMP9 (gene 4318)
The experiment in a line: BSK_KF3CT_MMP9: BioMAP Diversity Plus: KF3CT Assay for Matrix Metallopeptidase 9 (MMP9) Biomarker Activity (AID 2283074). The conditions noted are these: primary human keratinocytes with fibroblasts; actives raise or lower the signal. In short, it runs like this: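 MMP-9 quantified by ELISA after 24 h chemical treatment of primary human skin keratinocyte/fibroblast co-cultures; gain or loss fitted against DMSO, with parallel SRB staining (0.1% SRB, 560 nm) for overt cytotoxicity.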

Read-out in experiment [4]: urokinase plasminogen activator (uPA), PLAU (gene 5328)
The experiment is described as follows: BSK_KF3CT_uPA: BioMAP Diversity Plus: KF3CT Assay for urokinase plasminogen activator (uPA) Biomarker Activity (AID 2283075). The note with it: primary human keratinocytes with fibroblasts; actives raise or lower the signal. Put shortly:
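ELISA read-out of uPA 24 h after dosing human skin keratinocytes co-cultured with foreskin fibroblasts. Signal change fitted both ways relative to DMSO; sulforhodamine B on parallel cultures marks overt cytotoxicity.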

Read-out in experiment [5]: CD40, CD40 (gene 958)
The experiment in a line: BSK_LPS_CD40: BioMAP Diversity Plus: LPS Assay for CD40 Biomarker Activity (AID 2283076). The conditions noted are these: primary human HUVEC with PBMC; actives raise or lower the signal. Put shortly:
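CD40 signal, measured by ELISA, is fitted in both directions relative to DMSO vehicle. The system is an LPS-driven human vascular primary co-culture of endothelial cells and PBMC, sampled 24 h after compound addition.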

Read-out in experiment [6]: E-selectin (Homo sapiens) (UniProt P16581)
The experiment is described as follows: BSK_LPS_Eselectin: BioMAP Diversity Plus: LPS Assay for Eselectin Biomarker Activity (AID 2283077). The conditions noted are these: primary human HUVEC with PBMC; actives raise or lower the signal. Put shortly:
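Signal of E-selectin, detected by ELISA, served as the endpoint; cells were umbilical vein endothelium with PBMC, read 24 h after treatment. DMSO defined baseline, and both increases and decreases were fitted.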

Read-out in experiment [7]: Interleukin-8 (IL8), CXCL8 (gene 3576)
The experiment is described as follows: BSK_LPS_IL8: BioMAP Diversity Plus: LPS Assay for Interleukin-8 (IL8) Biomarker Activity (AID 2283078). The note with it: primary human HUVEC with PBMC; actives raise or lower the signal. In short, it runs like this: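 Endothelial cells and PBMC from human donors are co-cultured, treated with chemicals and LPS, then assayed for IL-8 by ELISA after 24 h. Parallel SRB staining (0.1% SRB after 10% TCA fixation, 560 nm) flags cytotoxicity.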

The nature of experiment [8]: BSK_LPS_SRB: Viability Assessment in the BioMAP Diversity Plus: LPS Assay (AID 2283079).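 Also: total protein by sulforhodamine B absorbance as a cytotoxicity measure; measured one day after compound addition; fitted in both directions against DMSO so loss or gain of signal counts.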 The note with it: primary human HUVEC with PBMC. In short, it runs like this:
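Overt cytotoxicity was gauged by sulforhodamine B total-protein staining in a primary human vascular endothelial and mononuclear cell co-culture 24 h post-dosing. Activity was fitted in both directions relative to DMSO.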

Read-out in experiment [9]: Interleukin-1 alpha (IL1a), IL1A (gene 3552)
The experiment is described as follows: BSK_LPS_IL1a: BioMAP Diversity Plus: LPS Assay for Interleukin-1 alpha (IL1a) Biomarker Activity (AID 2283080). The conditions noted are these: primary human HUVEC with PBMC; actives raise or lower the signal. Put shortly:
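Measured: IL-1 alpha via ELISA at 24 h in LPS-activated human umbilical vein endothelium–PBMC co-culture. Baseline: DMSO, bidirectional fitting.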

Read-out in experiment [10]: Monocyte Chemoattractant Protein-1 (MCP1), CCL2 (gene 6347)
The experiment in a line: BSK_LPS_MCP1: BioMAP Diversity Plus: LPS Assay for Monocyte Chemoattractant Protein-1 (MCP1) Biomarker Activity (AID 2283081). The conditions noted are these: primary human HUVEC with PBMC; actives raise or lower the signal. Put shortly:
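LPS-stimulated HUVEC/PBMC co-culture; chemical, 24 h; MCP-1 by ELISA; bidirectional fit vs DMSO; cytotoxicity via SRB (0.1% stain, 10% TCA fix, 560 nm) in parallel wells.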

The nature of experiment [11]: BSK_LPS_PGE2: BioMAP Diversity Plus: LPS Assay for Prostaglandin E2 (PGE2) Biomarker Activity (AID 2283082).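 As to AC50: secreted prostaglandin E2 measured by ELISA in LPS-stimulated co-culture.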 The note with it: primary human HUVEC with PBMC; actives raise or lower the signal. Put shortly:
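PGE2 release measured by ELISA in an LPS-activated co-culture of human umbilical vein endothelial cells and peripheral blood mononuclear cells, read at 24 h post-dosing. DMSO served as baseline for bidirectional curve fitting.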

Read-out in experiment [12]: Macrophage colony-stimulating factor (MCSF), CSF1 (gene 1435)
The experiment is described as follows: BSK_LPS_MCSF: BioMAP Diversity Plus: LPS Assay for Macrophage colony-stimulating factor (MCSF) Biomarker Activity (AID 2283083). The note with it: primary human HUVEC with PBMC; actives raise or lower the signal. In short, it runs like this: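 Compound is added to a human vascular primary co-culture of umbilical vein endothelium and blood mononuclear cells. After 24 h, M-CSF is quantified by ELISA. Signal changes are fitted in both directions against DMSO.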

Read-out in experiment [13]: Tissue Factor, F3 (gene 2152)
The experiment is described as follows: BSK_LPS_TissueFactor: BioMAP Diversity Plus: LPS Assay for Tissue Factor Biomarker Activity (AID 2283084). The conditions noted are these: primary human HUVEC with PBMC; actives raise or lower the signal. In short, it runs like this: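 In this co-culture system of umbilical vein endothelium with PBMC, stimulated with LPS, cell-surface CD142 is detected by ELISA at 24 h. Endpoint values derive from bidirectional fitting, DMSO serving as baseline.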

Read-out in experiment [14]: Tumor necrosis factor (Homo sapiens) (UniProt P01375)
The experiment in a line: BSK_LPS_TNFa: BioMAP Diversity Plus: LPS Assay for Tumour Necrosis Factor alpha (TNFa) Biomarker Activity (AID 2283085).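 As to AC50: TNFa protein level quantified by ELISA in the co-culture.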 The conditions noted are these: primary human HUVEC with PBMC; actives raise or lower the signal. Put shortly:
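TNFa was quantified by ELISA in LPS-activated co-cultures of human endothelial cells and PBMC, 24 h post-dosing. Both increases and decreases versus DMSO were fitted.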

Read-out in experiment [15]: Vascular cell adhesion molecule 1 (VCAM1), VCAM1 (gene 7412)
The experiment is described as follows: BSK_LPS_VCAM1: BioMAP Diversity Plus: LPS Assay for Vascular cell adhesion molecule 1 (VCAM1) Biomarker Activity (AID 2283086). The note with it: primary human HUVEC with PBMC; actives raise or lower the signal. Put shortly: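 VCAM-1 quantified by ELISA in an LPS-activated co-culture of human endothelial cells and peripheral blood mononuclear cells, read 24 h post-treatment. Fitted in both directions versus DMSO; parallel SRB staining flags overt cytotoxicity.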

Read-out in experiment [16]: CD38, CD38 (gene 952)
The experiment is described as follows: BSK_SAg_CD38: BioMAP Diversity Plus: SAg Assay for CD38 Biomarker Activity (AID 2283087). The conditions noted are these: primary human HUVEC with PBMC; actives raise or lower the signal. Put shortly:
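CD38 quantified by ELISA (fluorescence) in a superantigen-activated endothelial cell–PBMC co-culture at 24 h post-dose. Activity fitted in both directions relative to DMSO; parallel SRB and Alamar Blue cytotoxicity read-outs.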

Read-out in experiment [17]: CD40, CD40 (gene 958)
The experiment in a line: BSK_SAg_CD40: BioMAP Diversity Plus: SAg Assay for CD40 Biomarker Activity (AID 2283088). The conditions noted are these: primary human HUVEC with PBMC; actives raise or lower the signal. In short, it runs like this: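 Fluorescence ELISA read-out of CD40 from umbilical vein endothelium plus peripheral blood mononuclear cells, sampled 24 h after dosing. Values come from bidirectional curve fitting with DMSO as baseline.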

Read-out in experiment [18]: CD69, CD69 (gene 969)
The experiment in a line: BSK_SAg_CD69: BioMAP Diversity Plus: SAg Assay for CD69 Biomarker Activity (AID 2283089). The conditions noted are these: primary human HUVEC with PBMC; actives raise or lower the signal. In short, it runs like this: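 Values derive from bidirectional fitting relative to DMSO vehicle. Cells: umbilical vein endothelium plus peripheral blood mononuclear cells, treated 24 h before fluorescent ELISA for CD69.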

Read-out in experiment [19]: Monocyte Chemoattractant Protein-1 (MCP1), CCL2 (gene 6347)
The experiment is described as follows: BSK_SAg_MCP1: BioMAP Diversity Plus: SAg Assay for Monocyte Chemoattractant Protein-1 (MCP1) Biomarker Activity (AID 2283090). The conditions noted are these: primary human HUVEC with PBMC; actives raise or lower the signal. Put shortly: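 Values derive from bidirectional fitting of ELISA-measured MCP1 against DMSO controls. Readings were taken 24 h after dosing human vascular endothelial cells co-cultured with peripheral blood mononuclear cells under superantigen stimulation.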

Read-out in experiment [20]: E-selectin (Homo sapiens) (UniProt P16581)
The experiment is described as follows: BSK_SAg_Eselectin: BioMAP Diversity Plus: SAg Assay for Eselectin Biomarker Activity (AID 2283091). The conditions noted are these: primary human HUVEC with PBMC; actives raise or lower the signal. In short, it runs like this: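 Primary human endothelial cells and peripheral blood mononuclear cells were co-cultured and exposed to chemical for 24 hours. E-selectin levels were then quantified by ELISA, with bidirectional curve fitting normalised to DMSO controls.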

Sequence of E-selectin (Homo sapiens) (P16581 whole entry, looked up): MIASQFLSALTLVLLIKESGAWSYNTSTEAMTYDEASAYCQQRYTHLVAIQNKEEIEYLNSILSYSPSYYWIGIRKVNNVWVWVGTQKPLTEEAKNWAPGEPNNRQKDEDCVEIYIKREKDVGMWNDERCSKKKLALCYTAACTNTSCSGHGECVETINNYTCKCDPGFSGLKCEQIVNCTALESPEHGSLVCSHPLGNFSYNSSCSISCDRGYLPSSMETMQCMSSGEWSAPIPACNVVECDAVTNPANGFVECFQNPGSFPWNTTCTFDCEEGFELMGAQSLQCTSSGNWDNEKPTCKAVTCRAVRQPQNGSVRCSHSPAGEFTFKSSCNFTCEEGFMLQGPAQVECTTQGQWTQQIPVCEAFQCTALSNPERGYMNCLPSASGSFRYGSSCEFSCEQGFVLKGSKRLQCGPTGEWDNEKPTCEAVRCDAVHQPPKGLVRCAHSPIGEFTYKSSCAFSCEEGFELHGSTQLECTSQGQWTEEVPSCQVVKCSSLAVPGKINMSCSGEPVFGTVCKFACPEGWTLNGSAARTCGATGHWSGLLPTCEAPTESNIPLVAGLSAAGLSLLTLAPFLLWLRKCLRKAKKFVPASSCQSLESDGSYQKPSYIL
Sequence of Tumor necrosis factor (Homo sapiens) (P01375 whole entry, looked up): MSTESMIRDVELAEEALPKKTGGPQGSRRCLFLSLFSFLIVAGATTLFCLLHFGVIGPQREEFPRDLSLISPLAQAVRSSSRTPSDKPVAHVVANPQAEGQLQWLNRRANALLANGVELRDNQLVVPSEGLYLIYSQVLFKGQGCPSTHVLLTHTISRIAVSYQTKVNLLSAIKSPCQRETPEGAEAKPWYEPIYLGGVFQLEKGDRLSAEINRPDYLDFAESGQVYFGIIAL

As to `Cc1cc(C)c(O)c(C)c1`, the result in experiment [1], in [2], in experiment [3], in [4], in [5] and in experiment [6] was inactive. The outcome in [7], in [8], in experiment [9], in [10], in [12] and in experiment [13] was inactive. The outcome in experiment [15], in experiment [16], in [17], in [18], in experiment [19] and in experiment [20] was inactive. The AC50 (usually the concentration at which the activity in the assay is half-maximal) in experiment [11] was 2970 nM (active); in experiment [14] it was 352 nM (active).

For the molecule `c1ccc2cc3c(ccc4ccccc43)cc2c1`, the result in experiment [1], in experiment [2], in experiment [3], in experiment [4], in experiment [5] and in experiment [6] was inactive. The outcome in experiment [7], in experiment [8], in experiment [9], in experiment [10], in [11] and in [12] was inactive. For the same molecule, the outcome in experiment [14], in experiment [15], in [16], in experiment [17], in [18] and in experiment [19] was inactive. Further, the outcome in experiment [20] was inactive. For the same molecule, the AC50 in [13] was 587 nM (active).
